Screens: PubChem BioAssay, National Center for Advancing Translational Sciences (NCATS)
MmCpn inh: M. maripaludis TRiC chaperonin inhibition; purified Mm-Cpn ATPase, ADP Transcreener TR-FRET; Potency, µM (doses to about 76.9 µM), hits mostly inhibitors; actives 0.031% (n = 330,000); active = well fitted inhibition curve with a large enough effect; inconclusive = small, poorly fitted or top-dose-only effect; also: nearly all actives have a fitted effect of over 80% in size
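Reaction buffer contained 30 mM Tris pH 7.4, 100 mM KCl, 5 mM MgCl2 and 1 mM DTT. Mm-CPN (25 nM final) hydrolysed 10 uM ATP over 30 min at 37°C; ADP was read by HTRF.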
KCNH2 3.1 block: inhibitors of human KCNH2 3.1 potassium channel isoform | U2OS KCNH2 3.1, thallium flux FluxOr; active compounds read low | activity change, % (tested at about 1.8 µM) | actives 0.95% (n = 340,000);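 active = maximum activity change below -70%; inconclusive = maximum activity change from -70% to -50%; inactive = maximum activity change above -50%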;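 also: thallium influx rate constant from kinetic fluorescence after stimulation buffer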
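Thallium flux read-out: FluxOr dye with Red40 quencher in HBSS/HEPES, 45 min at RT. Rate constants from kinetic reads were normalized to positive and negative DMSO controls. Cells: U2OS virally expressing the 3.1 isoform.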
Rango-impB inh: inhibitors of Rango-importin beta complex formation; Q14974; Rango CFP/YFP FRET sensor + importin beta, 45 min; Potency, µM (series often up to 92.2 µM); actives 0.031% (n = 340,000); also: nearly all actives have a fitted effect of over 15% in size
Target sequence (Q14974 whole entry, looked up): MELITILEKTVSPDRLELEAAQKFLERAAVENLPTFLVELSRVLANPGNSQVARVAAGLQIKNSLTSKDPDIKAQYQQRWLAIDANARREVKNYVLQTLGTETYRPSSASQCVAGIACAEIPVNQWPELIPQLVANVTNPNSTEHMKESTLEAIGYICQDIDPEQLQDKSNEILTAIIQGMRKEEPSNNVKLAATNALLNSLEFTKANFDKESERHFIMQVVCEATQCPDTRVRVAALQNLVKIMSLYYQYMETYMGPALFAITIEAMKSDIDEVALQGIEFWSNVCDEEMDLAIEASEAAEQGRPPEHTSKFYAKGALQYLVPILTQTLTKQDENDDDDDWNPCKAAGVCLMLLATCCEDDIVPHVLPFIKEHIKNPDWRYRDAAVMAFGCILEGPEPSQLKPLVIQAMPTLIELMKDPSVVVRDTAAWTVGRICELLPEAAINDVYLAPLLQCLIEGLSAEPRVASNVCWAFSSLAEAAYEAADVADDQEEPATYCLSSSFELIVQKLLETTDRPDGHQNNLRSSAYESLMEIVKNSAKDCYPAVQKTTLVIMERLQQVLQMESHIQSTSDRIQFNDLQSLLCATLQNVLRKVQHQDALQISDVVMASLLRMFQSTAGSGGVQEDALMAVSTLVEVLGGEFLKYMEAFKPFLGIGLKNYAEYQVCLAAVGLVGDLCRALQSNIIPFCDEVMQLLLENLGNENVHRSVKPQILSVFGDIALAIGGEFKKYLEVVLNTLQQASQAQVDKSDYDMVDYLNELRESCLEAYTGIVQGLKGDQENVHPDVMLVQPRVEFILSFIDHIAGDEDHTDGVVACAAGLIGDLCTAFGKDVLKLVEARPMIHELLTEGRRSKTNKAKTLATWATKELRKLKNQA
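Inhibition scored from the CFP 486 nm/YFP 530 nm FRET ratio 45 min after adding 0.125 microM importin beta to 50 nM Rango biosensor preincubated 5 min with compound (room temperature, PBS with DTT, Tween-20, BSA). No-importin wells as positive control.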
Rango dissoc inh: inhibition of RanGTP-driven Rango-importin beta dissociation. Potency, µM (top dose mostly 46.1 µM). Biochemical FRET Rango-importin beta, RanGTP-induced dissociation. actives 0.071% (n = 340,000). O95149+P62826; also: nearly all actives have a fitted effect of over 45% in size
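Rango FRET biosensor (snurportin-1 IBB flanked by N-terminal EYFP and C-terminal CFP10) at 0.1 uM, with 0.25 uM importin beta in PBS, 1mM DTT, 0.02% Tween-20, 0.1% BSA. 0.6 uM Ran, 2mM GTP and 0.2 uM RCC1 were then added for 45 min at room temperature. Inhibition read as loss of FRET rise.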
CCT modulator: changes cytosolic chaperonin activity; activity change, % (test concentration not listed), hits read low; actives 0.3% (n = 360,000); purified chaperonin ATPase assay, HTRF ADP detection, 30 min; in the data active = activity change below about -30%
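TRiC at 40 or 20 nM final (batch-dependent) in 30 mM Tris pH 7.4, 100 mM KCl, 5 mM MgCl2, 1 mM DTT, with compound at single 76 uM and 10 uM ATP, 30 min at 37 deg C. ADP detected by HTRF Transcreener, 665/615 ratio.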
KCNH2 WT inh: blocks the wildtype human KCNH2 potassium channel; U2OS, BacMam KCNH2, thallium flux FluxOr; active compounds read low; activity change, % at 1.84 µM; actives 0.37% (n = 340,000); AID 720551;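 active = maximum activity change below -70%; inconclusive = maximum activity change between -70% and -50%; inactive = maximum activity change above -50%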
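U2OS cells were transduced with wild-type KCNH2 virus (2.03 x 10^8 / mL) for 4 h at room temperature, then cultured overnight at 37 C. Thallium flux was read with FluxOr dye. Rate constants were normalized to DMSO controls.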
Numbers stand for hits; . = inactive; ? = inconclusive; / = no result shown; [ ] = dose if it differs, or a comment. An excerpt weighted towards active compounds, which were near 1.4% of everything screened. Unless noted, calls follow the shape of the full dose curve.

SMILES	MmCpn inh	KCNH2 3.1 block	Rango-impB inh	Rango dissoc inh	CCT modulator	KCNH2 WT inh
CCC(=O)NC(c1cccs1)c1cc(Br)c2cccnc2c1O (centres undefined)	.	/	/	/	/	/
Cc1ccc(-c2csc3nc[nH]c(=S)c23)cc1C	.	.	.	.	.	?
Cn1c2cc(Br)sc2c2cnn(Cc3c(F)cccc3F)c(=O)c21	.	/	/	/	/	/
COc1cc(NC(=O)CN2CCCCCC2)cc(OC)c1	.	.	.	.	.	.
COc1ccc(CC(=O)Nc2nc(C)cs2)cc1	.	.	.	.	.	.
CCOc1ccccc1CN1CCNC(=O)C1CC(=O)NCc1ccccn1 (centres undefined)	.	.	.	.	.	.
CS(=O)(=O)c1ccc2nc(NC3(C(F)(F)F)N=C4SCCN4C3=O)sc2c1 (centres undefined)	.	.	.	.	.	-85
O=c1[nH]c(CN2CCN(Cc3ccccc3)CC2)nc2scc(-c3ccccc3)c12	.	.	.	.	.	.
COc1cc(CN(CCN(C)C)Cc2ccccc2)ccc1OCc1ccccc1	.	.	.	.	.	.
COc1ccc(-c2nc(Cn3c(SCc4ccccc4F)nc4ccncc43)c(C)o2)cc1	.	-109	.	.	.	.
O=C(NCc1ccccc1)C1CCN(S(=O)(=O)N2CCOCC2)CC1	.	.	?	.	.	.
O=C(NC1c2ccccc2Oc2ccccc21)c1ccc([N+](=O)[O-])cc1	/	-100	.	.	.	?
COc1ccc2nc(N3CCC(C)CC3)c(C#N)cc2c1	.	.	?	?	.	.
Cc1cc(-c2nn(-c3ccccc3F)cc2CN2CCC(O)CC2)c(C)s1	.[15.4 µM]	.	.	.	.	.
CCOC(=O)/C(=C/c1ccc(OC(F)F)cc1)C1=Nn2c(nnc2-c2ccc(Cl)cc2)SC1	/	-83	.	.	.	?
Cc1cn([C@H]2C[C@H](O)[C@@H](CNCC3=Cc4cc(O)ccc4OC3)O2)c(=O)[nH]c1=O	/	.	/	/	.	.
COc1ccc(C(=O)Nc2ccc(C(=O)Nc3nccs3)cc2)cc1[N+](=O)[O-]	.	?	.	.	.	-93
COc1ccccc1OCC(=O)Nc1sc2c(c1C(=O)NCC1CCCO1)CCC2 (centres undefined)	.	.	.	.	.	.
OCC1(CCc2ccccc2)CCN(Cc2cc(Cl)ccc2O)CC1	.	.	.	.	.	.
c1cncc(CSc2nnc3ccc(-c4ccncc4)nn23)c1	.	.	.	?	.	-79
Cn1nccc1NC(=O)Nc1ccc(Cl)cc1	.	-86	.	.	.	.
O=C(CCNC(=O)C1CCN(S(=O)(=O)c2ccccc2)CC1)NCc1ccc(Cl)cc1	.	.	?	.	-80	.
COc1ccc(C(=O)Nc2cc(C(=O)O)cc(C(=O)O)c2)cc1Cl	.	.	.	.	.	/
C/C(=N\N=C(/C)c1cccc(N)c1)c1cccc(N)c1	/	.	?	.	.	.
CC(C)(C)OC(=O)Nc1ncnc2c1ncn2C1OC(CO)C2OC(C)(C)OC21 (centres undefined)	.	.	.	.	.	.
SMILES	MmCpn inh	KCNH2 3.1 block	Rango-impB inh	Rango dissoc inh	CCT modulator	KCNH2 WT inh
CCCOc1ccc(S(=O)(=O)NCCCN2CCOCC2)c2ccccc12	.	.	.	.	.	-206
O=C(c1cc(COc2c(F)cccc2F)on1)N1CCN(C2CCCCC2)CC1	.	-81	.	.	.	.
N#CC(C#N)=C1C=CC=CN1/C(=C\c1ccco1)C(=O)c1ccc(-c2ccccc2)cc1	.	-85	.	?	.	.
CCc1ccc(Nc2nnc(SCc3cc(=O)n4ccsc4n3)s2)cc1	.	.	.	.	.	.
CCc1ccc2nc(N3CCN(C)CC3)c(C#N)cc2c1	.	.	.	.	-49.4	.
COc1ccc(C(=O)NC2CCN(C(=O)NCc3ccccc3)CC2)cc1	.	.	.	.	.	.
Cc1ccc(/C=C2\CCC3=C2OC(N)=C(C#N)C3c2ccc(C)cc2)cc1 (centres undefined)	.	.	?	?	.	?
O=C(OCC1OC(n2ccc(=O)[nH]c2=O)C2OC12)c1ccccc1 (centres undefined)	/	.	.	.	.	.
Cc1oc(-c2ccccc2Cl)nc1CN1CCCC1c1ccc(F)cc1 (centres undefined)	.	.	.	.	.	.
Clc1ccc(-c2ccc(/C=N/Nc3cc(N4CCOCC4)nc(N4CCOCC4)n3)o2)cc1	.	-95.2	?	?	.	?
CC(C)(C)c1nc2scc(-c3ccc(Cl)cc3)c2c(=O)o1	.	-82	.	.	.	.
O=[N+]([O-])c1ccccc1N/N=C/c1ccccc1	.	-83	.	.	.	.
C[C@H](CO)N1C[C@H](C)[C@@H](CN(C)Cc2ccccc2)Oc2ccc(NC(=O)Cn3cnnn3)cc2C1=O	.	.	.	.	.	.
COC(=O)c1ccc2c(=O)n(Cc3ccco3)c(SCC(=O)Nc3ccc(C)c(Cl)c3)nc2c1	.	-75	.	.	.	.
O=CNCCCc1nc2ccccc2n1CCc1ccccc1	.	.	.	.	.	.
CN(CC(=O)Nc1ccc(F)cc1)C(=O)COC(=O)c1ccc(-c2ccccc2)cc1	.	.	.	.	-31	.
COc1ccc(C(=O)Nc2ccc(NC(=O)c3cccs3)cc2)cc1[N+](=O)[O-]	.	.	.	.	.	.
COc1ccc(S(=O)(=O)N2CCC(n3cnc4ccccc43)CC2)cc1	.	.	.	.	.	.
CC(C)OC(=O)Nc1ccc(Oc2c(F)c(F)c(F)c(F)c2F)cc1	.	.	.	.	-76	.
O=C(NCCS(=O)(=O)c1ccc(Br)cc1)c1ccc(F)cc1	.	.	.	.	.	-251
Cc1cc(C)cc(NC(=S)N2CCC(NC(=O)C3CC3)CC2)c1	.	.	.	.	.	-95
CCN1C(=O)C(=CC=CN(C)c2ccccc2)SC1=S	/	.	/	/	.	-72
